Data as given in PubChem BioAssay AID1159580 (chemical genetic matrix, 2015).
Out of some 5,500 compounds screened, about 2,000 (36%) were called active. About 18% were inconclusive and are not listed. No stated cut-off is given here; in the data, active means normalized growth mostly below about 0.91 (no sharp cut-off); inconclusive means no clear call, values can overlap the other calls; inactive means mostly above about 0.92. This is one part of the list.

Experiment: chemical genetic growth profiling, strain panel (AID 1159580);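 further: tested at 20 µM; growth read once vehicle control cultures reached saturation at 30 °C; 1 = growth at the plate median or of vehicle wells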
Settings: S. cerevisiae deletion strains, growth OD
[1] = locus YGR078C, strain PAC10, stronger effect = lower value
[2] = locus YJR075W, strain HOC1, stronger effect = lower value
[3] = locus YMR263W, strain SAP30, stronger effect = lower value
[4] = locus YNL128W, strain TEP1, stronger effect = lower value
[5] = locus YNL153C, strain GIM3, stronger effect = lower value
[6] = locus YNL322C, strain KRE1, stronger effect = lower value
[7] = locus YPL055C, strain LGE1, stronger effect = lower value
[8] = locus YPL241C, strain CIN2, stronger effect = lower value

Measured: normalized growth

Cn1cc(C(F)(F)F)nc1-c1ccc(OCC(O)CNCCOc2ccc(O)c(C(N)=O)c2)cc1 (configuration not stated)
inactive: locus YAL040C, strain CLN3, stronger effect = lower value 0.996 | locus YCL061C, strain MRC1 (second series), stronger effect = lower value 1 | locus YDR363W, strain ESC2, stronger effect = lower value 1.01 | locus YER002W, strain NOP16, stronger effect = lower value 1.04 | [1] 1.01 | [2] 1 | [3] 1.01 | [4] 1.02 | [5] 1.01 | locus YNL175C, strain NOP13, stronger effect = lower value 1.05 | locus YNL197C, strain WHI3, stronger effect = lower value 1.03 | locus YNL224C, strain SQS1, stronger effect = lower value 1.04 | [6] 1.03 | locus YOR083W, strain WHI5 (second series), stronger effect = lower value 0.987 | [7] 1.01 | [8] 1

CC(C)(C)c1ccc(CSc2nc(N)cc(=O)[nH]2)cc1
inactive: locus YAL013W, strain DEP1, stronger effect = lower value 0.993 | locus YBR229C, strain ROT2, stronger effect = lower value 1.02 | locus YCL061C, strain MRC1, stronger effect = lower value 0.998 | locus YDL101C, strain DUN1, stronger effect = lower value 0.981 | locus YDL134C, strain PPH21, stronger effect = lower value 1.01 | locus YDR150W, strain NUM1, stronger effect = lower value 0.949 | locus YEL061C, strain CIN8, stronger effect = lower value 0.995 | [1] 1 | locus YGR229C, strain SMI1, stronger effect = lower value 1.01 | locus YHR030C, strain SLT2, stronger effect = lower value 0.988 | locus YHR087W, strain rtc3, stronger effect = lower value 0.993 | locus YJL187C, strain SWE1, stronger effect = lower value 0.985 | locus YJR043C, strain POL32, stronger effect = lower value 1.01 | [2] 1.01 | locus YKL190W, strain CNB1, stronger effect = lower value 1.02 | locus YLR039C, strain RIC1, stronger effect = lower value 1.02 | locus YLR058C, strain SHM2 (second series), stronger effect = lower value 1.01 | locus YLR085C, strain ARP6, stronger effect = lower value 0.898 | locus YLR262C, strain YPT6, stronger effect = lower value 1.09 | locus YML094W, strain GIM5, stronger effect = lower value 0.975 | locus YMR219W, strain ESC1, stronger effect = lower value 1 | [3] 1.01 | locus YMR307W, strain GAS1, stronger effect = lower value 0.855 | [4] 1.01 | [5] 1.01 | locus YNL298W, strain CLA4 (second series), stronger effect = lower value 1.01 | [6] 1 | locus YNR030W, strain Alg12, stronger effect = lower value 1.01 | [7] 0.862 | [8] 0.972 | locus YPR135W, strain CTF4, stronger effect = lower value 0.949
